# Screening results (PubChem BioAssay)
# An excerpt weighted towards active compounds, which were near 5.7% of everything screened.
# AHR act: activators of human aryl hydrocarbon receptor; P35869; AHR-responsive luciferase reporter cells, luminescence; activation, % at 5 µM; actives 2.5% (n = 320,000); in the data active = activation above about 47%;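 note: 0% = vehicle wells and 100% = reference agonist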
# hgDAF-12 ag: hgDAF-12 agonism, primary luciferase screen | HEK293 GAL4-hgDAF12 UAS-luciferase reporter, agonist luminescence; normalized to butyrate control | actives 1.8% (n = 370,000) | AID 687014 | activation, % at 6.8 µM;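 active = activation above a cutoff set at the mean of all screened compounds plus 3 SD, cut at about 10% in these data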;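 note: 0% = DMSO wells and 100% = sodium butyrate wells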
# DAX1 inh-1: DAX1 (NR0B1) inhibition, primary screen. inhibition, % at 6.8 µM. actives 1.1% (n = 370,000). HEK293T StAR-luciferase reporter, SF-1/DAX-1 repression relief. AID 652010;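 active = inhibition above the mean over all tested compounds plus 3 SD, cut at about 3.6% in these data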;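 note: 0% = DAX-1 cells with DMSO and 100% = cells lacking DAX-1 with DMSO; higher inhibition means more luminescence from relief of DAX-1 repression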
# DAX1 inh-2: NR0B1 (DAX1) inhibition; HEK293 Gal4-DAX1 luciferase reporter, luminescence; inhibition, % at 6.75 µM; actives 0.99% (n = 340,000);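 active = inhibition above the mean over all tested compounds plus 3 SD, cut at about 4.2% in these data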;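 note: 0% = DAX1-transfected cells with DMSO and 100% = empty-vector control cells with DMSO; inhibition shows as a rise in luminescence from relieved DAX1 repression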
# ssDAF-12 act: activates DAF-12 receptor from parasite S. stercoralis. activation, % at 6.8 µM. actives 1% (n = 370,000). AID 652126. HEK293 ssDAF-12/GRIP1 lit1-tk-luc reporter, luminescence; % of 3 µM dafachronic acid response;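 active = activation above the mean over all tested compounds plus 3 SD, cut at about 0.9% in these data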;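 note: 0% = DMSO-only wells and 100% = 3 µM delta7-dafachronic acid wells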
# hcDAF12 agonist: activators of H. contortus DAF-12 nuclear receptor | HEK293 hcDAF-12 lit1-tk-luc reporter, luminescence; 0% DMSO, 100% Δ7-dafachronic acid | activation, % at 6.8 µM | actives 1.4% (n = 370,000) | AID 652067;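 active = activation above the mean of all tested compounds plus 3 SD, cut at about 5.5% in these data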;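 note: 100% = response to 3 µM Δ7-dafachronic acid high control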
# An asterisk follows results filed as active; x = no result shown.
SMILES,AHR act,hgDAF-12 ag,DAX1 inh-1,DAX1 inh-2,ssDAF-12 act,hcDAF12 agonist
O=[N+]([O-])c1cnn(-c2nc(-c3cccs3)cc(C(F)(F)F)n2)c1,3.0,0.5,-0.3,4.7*,-0.6,-1.2
CCCc1cc(C(=O)Nc2ccc(F)cc2F)no1,-0.4,13.0*,1.3,1.5,0.4,1.0
COc1cc(C(=O)OCC(=O)N2CCCC2=O)cc(OC)c1C,1.0,0.5,0.2,-0.5,-1.5,-0.9
O=C(COC(=O)/C=C/c1ccc(C(F)(F)F)cc1)NCC1CCCCC1,2.3,0.5,0.5,1.8,-0.6,0.2
CCOc1ccccc1NC(=O)c1ccc2c(c1)C(=O)N(CC(C)C)C2=O,49.8*,0.7,0.2,-0.1,-1.7,-0.7
O=C(Cn1nc(-c2ccccc2)c2ccccc2c1=O)NCCO,-0.6,-1.4,-0.1,2.3,-1.1,0.5
COc1ccc(-c2csc(Nc3ccccc3)[n+]2CC(O)c2ccc([N+](=O)[O-])cc2)cc1 (stereo not drawn),47.3*,-1.6,-0.9,-0.4,-1.1,-0.3
Cc1cc(-c2ccccc2)nc(N/N=C/c2ccc(O)cc2)n1,x,3.3,3.9*,-0.9,-0.8,-0.7
Cc1ccc(S(=O)(=O)N2C[C@H]3[C@H]4C(=O)N(c5ccccc5)C(=O)[C@H]4CC(=O)[C@H]3[C@@H]2c2cccc3ccccc23)cc1,x,3.0,4.3*,x,0.3,1.7
C#CCn1cccc(C(=O)Nc2ccc(OC)cc2)c1=O,40.0,5.1,-0.2,1.7,-1.2,1.0
Cc1ccc(-c2nnc(Cc3ccc([N+](=O)[O-])cc3)o2)cc1,0.0,11.8*,0.6,2.2,-1.3,2.8
Cc1ccc2nc(C(C)(C)C)c(Cc3ccsc3)n2c1,x,-0.7,-0.7,x,-0.3,1.0
CC(C)(C)c1ccc(NC(=S)NCc2cccnc2)cc1,11.1,0.4,-0.5,5.2*,-0.6,-0.9
C#CCN(C[C@@H]1[C@@H](OC(=O)NCCCCCC)[C@@H](OC(=O)NCCCCCC)Cn2c(=O)n(CCCCCC)c(=O)n21)S(=O)(=O)c1ccc(C)cc1,x,1.8,1.4,0.3,-1.2,-0.3
O=C(COC(=O)c1ccccc1O)Nc1ccc2ccccc2c1,8.2,0.5,0.2,-0.6,-0.6,3.1
Cc1n(CC(=O)c2ccc(F)cc2)c2ccccc2[n+]1C,26.5,1.5,-0.9,0.2,-0.9,2.0
S=C(N/N=C/c1ccccc1Cl)Nc1ccccc1,62.3*,11.3*,1.1,4.4*,0.7,3.1
Cc1nc2ccc(NC(=O)c3ccccc3)cc2s1,-3.4,11.2*,2.2,2.9,-0.7,2.1
O=C(Nc1cccs1)Nc1ccc(F)cc1F,16.0,5.6,-0.4,-0.9,-1.3,-2.3
O=C(CSc1c[nH]c2ccccc12)N1CCCc2ccccc21,1.6,3.6,-1.1,0.2,-1.5,0.9
COC(=O)C1CN(Cc2cn(Cc3ccc(C)cc3)nn2)CCS(=O)(=O)N1Cc1ccc(F)cc1 (stereo not drawn),x,-3.5,-0.8,x,-1.5,-3.4
COc1ccc(N2C(=O)N[C@@H](Cc3ccccc3)C2=O)cc1OC,-0.1,-5.5,0.1,-1.0,-1.1,-0.6
CNC(=O)C1CC(=O)N(c2ccc(OCC(=O)Nc3ccc(F)cc3)cc2)C1 (stereo not drawn),x,0.4,0.7,0.2,-1.2,0.1
O=C(/C=C/c1ccc(Br)cc1)NC1CCCCCC1,2.8,5.1,0.0,2.7,-1.2,0.7
Cc1ccc(-n2cnc(=O)c3cccnc32)cc1,-0.6,0.7,-0.2,-1.1,-1.4,-1.1
SMILES,AHR act,hgDAF-12 ag,DAX1 inh-1,DAX1 inh-2,ssDAF-12 act,hcDAF12 agonist
COc1ccccc1N/C(N)=N/c1nc(C(F)(F)F)cc(=O)[nH]1,49.9*,-0.7,-0.1,-0.1,-1.0,-1.2
CNc1ncnc2c1ncn2[C@@H]1O[C@H](CO)[C@@H](O)[C@H]1O,60.0*,0.7,-0.2,-0.7,-1.1,-1.7
Cn1c(CNC(=O)c2ccc(F)cc2)cc2ccccc21,13.7,1.1,-0.6,4.3*,1.0*,0.5
COc1ccc(NC(=O)O/N=C/c2ccccc2)cc1,1.0,11.4*,0.9,2.8,-1.3,1.6
COc1ccc2nc(NC(=O)CSc3nc4ccccc4o3)sc2c1,4.9,-0.6,-1.1,4.7*,-1.5,-1.2
CS(=O)(=O)c1ccc2nc(NC(=O)c3ccccc3)sc2c1,0.0,10.5*,0.7,2.7,0.7,4.8
